Here are results for 57 molecules from the supplement of paper PMC13380429.

Assay [1] has as its system Vero E6 infected with SARS-CoV-2. As to the kind of experiment: morphology score (similarity to uninfected cells); higher = more like uninfected cells. Conditions: 24 h.
The test system is the same in assay [2]. As to the kind of experiment: SARS-CoV-2 infection rate relative to infected DMSO; higher = more infection, active = 60 or less. The following applies: 24 h.

Take `CCC(=O)O[C@]1(C(=O)COC(C)=O)CC[C@H]2[C@@H]3C[C@H](C)C4=CC(=O)C=C[C@]4(C)[C@H]3[C@@H](O)C[C@@]21C` [methylprednisolone-aceponate] (10 µM): in assay [1], the morphology score was determined as 0.0786. Moreover, the SARS-CoV-2 infection rate in assay [2] was 108% (inactive).
The matching figures for `CCc1nc(C)ccc1O` [emoxipin] (10 µM): 0.143 and 99.5% (inactive).
The like results for `CCC1=C[C@@H]2CN3CCc4c([nH]c5ccccc45)[C@@](C(=O)OC)(C2)[C@@H]13` [catharanthine] (10 µM) were, in that order, 0.119 and 110% (inactive).
The like results for `CCC(C)(CN(C)C)OC(=O)c1ccccc1` (centres undefined) [amyleine] (10 µM) were, in that order, -0.104 and 120% (inactive).
Consider `CC(C)(C)C(=O)Oc1ccc(S(=O)(=O)Nc2ccccc2C(=O)NCC(=O)O)cc1` [sivelestat] (10 µM), for which the morphology score in assay [1] came to 0.168. In addition, the SARS-CoV-2 infection rate in assay [2] is 95% (inactive).
The like results for `CNCC(O)c1ccc(O)c(O)c1` (racemic) [DL-Adrenaline] (10 µM) were, in that order, 0.188 and 109% (inactive).
`CC(C)N[C@H]1CCn2c(=O)[nH]c3cccc(c32)[C@@H]1O` [zilpaterol] (10 µM): the morphology score in assay [1] was 0.19. The SARS-CoV-2 infection rate in assay [2] was 106% (inactive).
As to `CC(Cc1ccccc1)(NC(=O)CN)c1ccccc1` (centres undefined) [remacemide] (10 µM), in assay [1], the morphology score is -0.124. For the same molecule, in assay [2], the SARS-CoV-2 infection rate is 113% (inactive).
Turning to `CC(=O)OCC(=O)[C@@]1(O)CC[C@H]2[C@@H]3CCC4=CC(=O)C=C[C@]4(C)[C@@]3(Cl)[C@@H](Cl)C[C@@]21C` [dichlorisone-acetate] (10 µM), in assay [1], the morphology score is -0.00102. In assay [2], the SARS-CoV-2 infection rate is 102% (inactive).
The matching figures for `Nc1n[n+]([O-])c2ccccc2[n+]1[O-]` [tirapazamine] (10 µM): 0.0691 and 99.5% (inactive).
The matching figures for `C[C@H]1O[C@@H](O[C@H]2[C@@H](O)C[C@H](O[C@H]3[C@@H](O)C[C@H](O[C@H]4CC[C@@]5(C)[C@H](CC[C@@H]6[C@@H]5C[C@@H](O)[C@]5(C)[C@@H](C7=CC(=O)OC7)CC[C@]65O)C4)O[C@@H]3C)O[C@@H]2C)C[C@H](O)[C@@H]1O` [digoxin] (0.833333 µM): -0.256 and 98% (inactive).
The matching figures for `COc1ccc(-c2cc(=O)c3c(OC)c(OC)c(OC)c(OC)c3o2)cc1` [tangeritin] (10 µM): 0.00246 and 105% (inactive).
Take `CCOc1ccc2ccccc2c1C(=O)N[C@@H]1C(=O)N2[C@@H]1SC(C)(C)[C@@H]2C(=O)O` [nafcillin] (10 µM): in assay [1], the morphology score was -0.164. For the same molecule, the SARS-CoV-2 infection rate in assay [2] was 112% (inactive).
The like results for `Cc1nc(C)c(-c2ccc(C3CCC(CC(=O)O)CC3)cc2)nc1C(N)=O` (centres undefined) (10 µM) were, in that order, 0.134 and 89.5% (inactive).
For the molecule `O=C1CCC(N2C(=O)c3ccccc3C2=O)C(=O)N1` (centres undefined) [thalidomide] (10 µM), the morphology score in assay [1] is -0.223. Also, the SARS-CoV-2 infection rate in assay [2] is 104% (inactive).
The like results for `c1cnc2cc3c(cc2n1)[C@@H]1CNC[C@H]3C1` [varenicline] (10 µM) were, in that order, -0.0409 and 101% (inactive).
The like results for `C=CCN1CC[C@]23c4c5ccc(O)c4O[C@H]2[C@@H](OCCOCCOCCOCCOCCOCCOCCOC)CC[C@@]3(O)[C@H]1C5` [naloxegol] (10 µM) were, in that order, 0.25 and 92% (inactive).
The matching figures for `CC(C)[C@H]1c2ccc(F)cc2CC[C@@]1(CCN(C)CCCc1nc2ccccc2[nH]1)OC(=O)C1CC1` (0.833333 µM): 0.0422 and 98% (inactive).
Molecule `COc1cc2c(cc1OC)[C@@]13CCN4CC5=CCO[C@H]6CC(=O)N2[C@H]1[C@H]6[C@H]5C[C@H]43` [brucine] (10 µM) returned a morphology score in assay [1] of 0.0385. The SARS-CoV-2 infection rate in assay [2] is 105% (inactive).
The like results for `Nc1ccn([C@@H]2O[C@H](CO)[C@@H](O)C2(F)F)c(=O)n1` [gemcitabine] (0.833333 µM) were, in that order, -0.00574 and 114% (inactive).
The like results for `COc1cc(-n2c(=S)[nH]c3ccccc3c2=O)c(Cl)cc1Cl` [mdivi-1] (10 µM) were, in that order, -0.0304 and 112% (inactive).
Turning to `O=C(O)c1cc(/N=N/c2ccc(O)c(C(=O)O)c2)ccc1O` [olsalazine] (10 µM), in assay [1], the morphology score came to 0.062. Moreover, the SARS-CoV-2 infection rate in assay [2] was 104% (inactive).
The matching figures for `C=CC[N+]1([C@H]2C[C@H]3[C@@H]4CC[C@H]5C[C@H](O)[C@@H](N6CCOCC6)C[C@]5(C)[C@H]4CC[C@]3(C)[C@H]2OC(C)=O)CCCC1` (10 µM): 0.061 and 110% (inactive).
The like results for `CCNCCCNCCCCNCCCNCC` (0.833333 µM) were, in that order, 0.312 and 80.5% (inactive).
The matching figures for `O=S(=O)(O)CCS` [mesna] (10 µM): 0.157 and 109% (inactive).
For the molecule `CC[N+](CC)(CCCNC1=CC(=O)C(NCCC[N+](CC)(CC)Cc2ccccc2)=CC1=O)Cc1ccccc1` [benzoquinonium-dibromide] (10 µM), in assay [1], the morphology score was -0.00889. The SARS-CoV-2 infection rate in assay [2] was 113% (inactive).
On to `CCOc1c2c(c(OCC)c3ccccc13)C(=O)N(c1ccc(CC(=O)NS(=O)(=O)c3ccccc3)cc1)C2` (10 µM), for which the morphology score in assay [1] was 0.117. Further, in assay [2], the SARS-CoV-2 infection rate is 104% (inactive).
`C=C1/C(=C\C=C2/CCC[C@]3(C)[C@@H]([C@H](C)OCCC(C)(C)O)CC[C@@H]23)C[C@@H](O)C[C@@H]1O` [maxacalcitol] (10 µM) had a morphology score in assay [1] of -0.0664. Moreover, the SARS-CoV-2 infection rate in assay [2] was 122% (inactive).
The like results for `CC(NCCc1ccc(O)cc1)C(O)c1ccc(O)cc1` (centres undefined) [ritodrine] (10 µM) were, in that order, 0.154 and 96% (inactive).
The matching figures for `O=C(O)c1cccc(-c2noc(-c3ccccc3F)n2)c1` [ataluren] (10 µM): -0.00572 and 112% (inactive).
The like results for `Cc1cc(Nc2ncnc3ccc(-c4ccc(CNCCS(C)(=O)=O)o4)cc23)ccc1Oc1ccn2ncnc2c1` [HER2-Inhibitor-1] (10 µM) were, in that order, 0.174 and 95% (inactive).
In the case of `N[C@@H](Cc1cc(I)c(Oc2ccc(O)c(I)c2)c(I)c1)C(=O)O` [liothyronine] (10 µM), in assay [1], the morphology score is 0.106. In addition, in assay [2], the SARS-CoV-2 infection rate is 108% (inactive).
`CCOC(=O)c1ccc(C#Cc2ccc3c(c2)C(C)(C)CCS3)nc1` [tazarotene] (10 µM) yielded a morphology score in assay [1] of -0.0471. For the same molecule, the SARS-CoV-2 infection rate in assay [2] is 93% (inactive).
In turn, `CC(=O)OCC(=O)[C@@]12N=C(C)O[C@@H]1C[C@H]1[C@@H]3CCC4=CC(=O)C=C[C@]4(C)[C@H]3[C@@H](O)C[C@@]12C` [Deflazacort (Calcort)] (10 µM) came in with a morphology score in assay [1] of 0.0216. The SARS-CoV-2 infection rate in assay [2] is 97.5% (inactive).
In assay [1], `Cc1cccc(N(C)C(=S)Oc2ccc3ccccc3c2)c1` [tolnaftate] (10 µM) displayed a morphology score of 0.136. Besides, the SARS-CoV-2 infection rate in assay [2] is 104% (inactive).
Molecule `CCOc1ccc(-c2ccc(Cn3c(CC(C)(C)C(=O)O)c(SC(C)(C)C)c4cc(OCc5ccc(C)cn5)ccc43)cc2)cn1` (0.833333 µM) showed a morphology score in assay [1] of 0.228. In assay [2], the SARS-CoV-2 infection rate is 118% (inactive).
The like results for `O=C(CCBr)N1CC[N+]2(CC1)CC[N+]1(CCN(C(=O)CCBr)CC1)CC2` [spirobromin] (10 µM) were, in that order, -0.0585 and 112% (inactive).
The matching figures for `C[N+]1([O-])[C@@H]2CC[C@H]1C[C@@H](OC(=O)C(CO)c1ccccc1)C2` (some centres undefined) [atropine-oxide] (10 µM): 0.0224 and 106% (inactive).
Consider `C[C@@H]1CN(Cc2ccc(F)cc2)[C@@H](C)CN1C(=O)c1cc2c(C(=O)C(=O)N(C)C)cn(C)c2cc1Cl` [talmapimod] (10 µM), for which the morphology score in assay [1] was 0.103. The SARS-CoV-2 infection rate in assay [2] was 88.5% (inactive).
On to `O=c1[nH]c2ccccc2n1C1CCN(CCOc2ccccc2)CC1` [oxiperomide] (0.833333 µM), for which, in assay [1], the morphology score was -0.0147. In assay [2], the SARS-CoV-2 infection rate is 104% (inactive).
Regarding `O=C(O)C1=CCCN(CCON=C(c2ccccc2)c2ccccc2)C1` (10 µM), the morphology score in assay [1] is 0.0245. Besides, the SARS-CoV-2 infection rate in assay [2] is 95% (inactive).
For `CC(CN(C)C)CN1c2ccccc2CCc2ccccc21` (centres undefined) [trimipramine] (10 µM), in assay [1], the morphology score was found to be 0.451. In addition, in assay [2], the SARS-CoV-2 infection rate was 80.5% (inactive).
`CCOC(=O)Nc1ccc2c(c1)N(C(=O)CCN1CCOCC1)c1ccccc1S2` [moracizine] (10 µM) had a morphology score in assay [1] of 0.154. In assay [2], the SARS-CoV-2 infection rate is 112% (inactive).
The matching figures for `Cc1ccc(C(=O)NCCCCCC(=O)Nc2ccccc2N)cc1` (0.833333 µM): -0.0541 and 120% (inactive).
The like results for `O=C(O)CCc1cc(I)c(Oc2ccc(O)cc2)c(I)c1` [diiodothyropropionic-acid] (10 µM) were, in that order, 0.207 and 92% (inactive).
As for `COc1cccc(-c2cc(NCc3ccc4c(c3)OCO4)nc(N)n2)c1` (10 µM), in assay [1], the morphology score is -0.021. In addition, the SARS-CoV-2 infection rate in assay [2] was 111% (inactive).
The matching figures for `CC(C)C(N)C(=O)O` (stereo in doubt) [L-valine] (10 µM): 0.0236 and 109% (inactive).
Consider `O=C(O)c1ccc(S(=O)(=O)N(Cc2ccc(OC(F)(F)F)cc2)c2ncc(C(F)(F)F)cc2Cl)cc1` (10 µM), for which the morphology score in assay [1] was 0.114. The SARS-CoV-2 infection rate in assay [2] was 102% (inactive).
The like results for `NC(=O)CN1Cc2ccccc2OC1=O` [caroxazone] (10 µM) were, in that order, 0.0974 and 100% (inactive).
As for `O=C1CCCN1CC#CCN1CCCC1` [oxotremorine-sesquifumarate] (10 µM), the morphology score in assay [1] came out at 0.062. For the same molecule, the SARS-CoV-2 infection rate in assay [2] was 100% (inactive).
Take `OCc1cccnc1` [nicotinyl-alcohol-tartrate] (10 µM): the morphology score in assay [1] was -0.13. The SARS-CoV-2 infection rate in assay [2] is 118% (inactive).
The like results for `CCCCC/C=C\C/C=C\C/C=C\CCCCC(=O)O` [gamma-linolenic-acid] (10 µM) were, in that order, 0.0589 and 102% (inactive).
The matching figures for `Cc1cc2c(F)c(Oc3ncnn4cc(OC[C@@H](C)OC(=O)[C@H](C)N)c(C)c34)ccc2[nH]1` [brivanib-alaninate] (10 µM): 0.385 and 106% (inactive).
`CN(C)c1ccccc1CN1CCCN(Cc2ccccc2N(C)C)C1c1ccncc1` (10 µM): the morphology score in assay [1] came to 0.576. In addition, the SARS-CoV-2 infection rate in assay [2] was 42% (active).
As for `Cc1ccc(-c2csc3ncnc(SCCC(=O)O)c23)cc1` (10 µM), the morphology score in assay [1] is 0.15. Moreover, the SARS-CoV-2 infection rate in assay [2] is 103% (inactive).
In the case of `C[C@H](CCC(=O)O)[C@H]1CC[C@H]2[C@@H]3[C@@H](O)C[C@@H]4C[C@H](O)CC[C@]4(C)[C@H]3CC[C@]12C` [ursodiol] (10 µM), the morphology score in assay [1] was -0.0233. The SARS-CoV-2 infection rate in assay [2] was 106% (inactive).
The like results for `OC[C@@H](O)[C@@H](O[C@@H]1O[C@H](CO)[C@H](O)[C@H](O)[C@H]1O)[C@H](O)[C@@H](O)CO` (10 µM) were, in that order, -0.0894 and 111% (inactive).
